# Most compounds without a hit are left out; they make up all but 4% or so of the library.
# GRP78 ERSR act: ER stress response induction in glioma. U87-MG GRP78 promoter luciferase reporter, 16 h. Potency, µM, for the others: at the top dose activation, actives largely listed as activators. hit rate 0.02% among 420,000. AID 602332; active = well fitted activation curve with a large enough effect; note: potency is the fitted concentration of half-maximal effect; series mostly up to about 76 µM; % of control where 0% means no effect; nearly all actives have a fitted effect of over 35% in size
#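 Stably transfected U87-MG human glioma cells carrying a GRP78-based luminescent sensor were seeded at 1000 cells/well, pin-dosed with compounds and incubated 16 h. Luciferase reagent was then added, and end-point luminescence was read after 10 min at room temperature.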
# TRHR ag: TRH receptor (human) agonism; AID 493084; hit rate 0.18% among 360,000; activation, % at 2 µM; P34981; TRHR cells, calcium flux fluo-8, FDSS agonist mode; note: 0% is about no effect
# Target sequence (P34981 whole entry, looked up): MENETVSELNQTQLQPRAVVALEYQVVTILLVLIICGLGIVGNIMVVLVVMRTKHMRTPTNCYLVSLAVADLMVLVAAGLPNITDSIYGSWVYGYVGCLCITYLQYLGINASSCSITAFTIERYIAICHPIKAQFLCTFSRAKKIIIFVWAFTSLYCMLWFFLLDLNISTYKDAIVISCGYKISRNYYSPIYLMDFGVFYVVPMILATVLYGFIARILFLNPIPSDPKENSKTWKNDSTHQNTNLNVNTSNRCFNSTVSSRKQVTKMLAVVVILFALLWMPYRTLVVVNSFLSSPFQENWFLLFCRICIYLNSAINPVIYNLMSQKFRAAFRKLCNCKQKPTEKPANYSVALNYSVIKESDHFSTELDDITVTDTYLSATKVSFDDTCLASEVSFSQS
#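 Read-out: compound-evoked intracellular calcium rise in TRHR cells, fluo-8 dye, kinetic FDSS fluorescence at 1 s/cycle following a 10-cycle baseline. Cells cultured overnight before dye loading (30 min–1.5 h, RT).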
# D1 potentiator: human D1 dopamine receptor positive modulation; potentiation, % at 10 µM; HEK293 TREx D1 cells, calcium flux, dopamine EC20 potentiation; hit rate 0.036% among 360,000; P21728; AID 504651; in the data active = potentiation above about 30%; note: 0% is about no effect
# TRHR enhancer: allosterically enhances the human TRH receptor. P34981. TRHR cells, fluo-8 calcium fluorescence, EC20 TRH enhancement. enhancement, % at 2 µM. hit rate 0.66% among 360,000. AID 493056; in the data active = enhancement above about 30%; note: 0% is about no effect
#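 TRHR-expressing cells loaded with fluo-8 calcium dye were read kinetically (ex 480/em 530) during compound addition, then stimulated with an EC20 of TRH (10 nM final). Enhancement of the Gq-mediated intracellular calcium response was scored.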
# D1 agonist: activates the human D1 dopamine receptor. activation, % at 2 µM. HEK293 T-REx D1 cells, calcium flux, agonist mode. P21728. AID 504660. hit rate 1% among 360,000; note: 0% is about no effect
#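 Agonism was scored from calcium flux recorded over 180 s (1 read/s) after pintool compound addition, following a 10-cycle baseline. Cells were inducible force-coupled HEK293 TREx D1, plated overnight at 30 C and loaded with no-wash calcium dye.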
# D1 antagonist: blocks dopamine activation of the human D1 receptor; activity change, negative = inhibition, % at 10 µM; hit rate 3.2% among 360,000; AID 504652; HEK293 TREx D1 cells, calcium flux, dopamine EC80; hits give low values; in the data active = activity change below about -30%; note: % is set by controls: 0 for no effect and ±100 for the full control effect
#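 Allosteric or orthosteric antagonism assessed as attenuation of the calcium response to EC80 dopamine, added 180 s after compound, in induced HEK293 Trex D1 cells loaded with no-wash calcium dye.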
# An asterisk follows results filed as active; ? = inconclusive; . = no result shown. Cut-off read from the data, not from the text of the source, unless noted: active = activation above about 30%; inactive = the rest.
SMILES,GRP78 ERSR act,TRHR ag,D1 potentiator,TRHR enhancer,D1 agonist,D1 antagonist
Cc1ccc2c(c1)N(C(=O)CCC(=O)NCCN1CCOCC1)CC(C)O2 (stereo unspecified),-2.4%,-0.1,-5.2,-3.3,0.4,-36.3*
O=C(NCc1ccc(F)cc1)C1CCCN1S(=O)(=O)c1ccc(F)cc1 (stereo unspecified),-2.8%,.,.,.,.,.
CN1CCN(c2ccc(Cl)cc2NC(=O)c2ccc([N+](=O)[O-])cc2)CC1,0.4%,0.1,-15.3,8.5,5.9,-85.0*
COCCNC(=O)c1cc2c(s1)-c1ccc(Cl)cc1SC2,?,0.0,-9.2,7.3,4.0,-91.6*
CC(C)CN1C(=O)c2ccc(NC(=O)c3cccs3)cc2C1=O,7.3%,1.1,-8.9,37.6*,2.1,-14.6
CC(=O)Nc1ccc(OC(=O)c2cccs2)cc1,-0.7%,-0.1,-3.2,-4.4,14.4,-6.0
COc1ccc(S(=O)(=O)N2CCC(C(=O)N[C@@H](C)C(=O)NCc3ccc(F)cc3)CC2)cc1,-3.2%,-0.6,3.0,5.7,-0.4,-34.9*
COc1ccc(NC(=O)c2sc(SC)nc2N)cc1,2.8%,-0.6,-3.0,3.6,0.1,-2.3
Cc1cc2nc(-c3ccc(SCc4ccc(C#N)cc4)nc3)[nH]c2cc1C,3.0%,0.5,-10.8,-0.7,-0.9,-42.9*
Cc1ccccc1CNC(=O)Nc1ccc2c(c1)N(C)C(=O)c1ccccc1S2,-6.7%,-0.2,-3.4,1.2,1.3,-38.5*
COc1cccc(C(=O)N2CCCC(Nc3ccc(C)c(C)c3)C2)c1 (stereo unspecified),7.4%,-0.4,-7.2,-2.2,-0.4,5.2
CCOc1ccc(NC(=O)CSc2nnc(Cn3cnc([N+](=O)[O-])n3)n2C)cc1,-4.1%,-0.3,0.7,1.2,1.5,5.2
CCC1=Nc2cc(C(=O)NC3CCCC3)ccc2Sc2ccc(Cl)cc21,-5.6%,0.5,-4.7,13.8,5.3,-33.8*
CC(C)N1C[C@@H](Sc2ccccn2)C[C@H]1C(=O)Nc1ccc2c(c1)Nc1ccccc1CC2,-0.8%,.,.,.,.,.
CC(C)=CCC/C(C)=C/CO/N=C1/[C@H]2O[C@@H]2[C@@H](O)[C@H]2[C@H]1CCn1c(=O)n(C)c(=O)n12,-1.9%,.,.,.,.,.
CCOc1ccc(C(C)NC(=S)NCc2ccc(Cl)cc2)cc1 (stereo unspecified),0.7%,7.0,-5.5,-2.9,34.6*,.
O=C(c1ccco1)N1CCCN(Cc2nc(Cc3ccccc3)no2)CC1,-2.8%,0.3,0.5,-6.0,-0.5,-6.5
CCc1ccc(C(=O)COC(=O)C(Cc2ccccc2)NC(=O)C2CCC(C)CC2)cc1 (stereo unspecified),-4.3%,1.6,-6.2,4.5,5.6,-31.4*
O=C(NNS(=O)(=O)c1cccc(Cl)c1)c1cc(-c2ccc(F)cc2)nc2ccccc12,-1.1%,0.2,1.1,4.5,2.1,-1.3
COc1ccc(COC(=O)N/N=C2/C[C@@H](O)[C@@H](O)[C@@H]3[C@H]4C(=O)N(c5ccc(F)cc5F)C(=O)[C@@H]4CC[C@@H]23)cc1,-3.8%,.,.,.,.,.
Cc1ccc(S(=O)(=O)N2CCOCC2)cc1C(=O)Nc1ccc(C(N)=O)cc1,-2.2%,0.5,-9.7,0.4,2.9,-31.7*
Cc1ccccc1NC(=O)Cn1c(=O)n(Cc2ccc3c(c2)OCO3)c(=O)c2oc3ccccc3c21,-1.8%,0.3,-3.4,9.2,0.0,3.5
Clc1ccc2c(N/N=C/c3cccnc3)ccnc2c1,-1.7%,-0.4,1.1,-20.0,1.0,-9.9
CSc1sc(-c2nnc(SCC(=O)Nc3ccccc3)n2C)c2c1C=CCC2,-5.5%,-0.3,-0.9,1.5,1.6,-36.4*
Cc1cc[n+](CCC2CCCCC2)c2ccccc12,-3.6%,.,.,.,.,.
Cc1ccccc1OCC(=O)N/N=C1\SCC(=O)N1Cc1ccccc1,-1.0%,-2.0,-0.8,-2.6,1.1,-43.1*
CCN1CCN(c2ccc(NC(=O)c3cccc(OCc4ccccc4)c3)cc2)CC1,-6.7%,-0.7,-2.2,5.3,38.5*,-0.8
CC(C)(C)n1c(O)c2ccc(C(=O)N=NC(=O)c3ccccc3)cc2c1O,4.6%,-0.6,-0.4,1.8,9.4,-31.0*
CN(C)c1ccc(/C=C/c2ccnc3ccc(F)cc23)cc1,-8.8%,.,.,.,.,.
O=S(=O)(NCc1ccccc1Cl)c1ccc(-n2cnnn2)cc1,2.8%,-0.2,3.1,9.0,2.3,-7.8
